# CYP2C19 act: activators of human cytochrome P450 2C19; P33261; recombinant CYP2C19, luciferin-H EGE luminescence; hits give high values; 0 = fully inhibited enzyme, 1 = untreated enzyme; activation factor at 5 µM; 96,000 tested, under 10 active;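 active = activation factor of at least 2 at 5 µM in the primary screen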;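 note: 0 = wells with 2.5 mM tranylcypromine and 1 = vehicle-only wells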
# CYP2C9 activ: CYP2C9 (human) activation; P11712; recombinant CYP2C9, luciferin-H conversion, luminescence; hits give high values; factor 1 = untreated enzyme, 0 = blocked; activation factor at 5 µM; 96,000 tested, 1.4% active; AID 1024;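 active = activation factor of 2 or more for CYP2C9 at a 5 µM dose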;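 note: 0 = sulfaphenazole-blocked wells and 1 = vehicle-only wells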
# Target sequence (P11712 whole entry, looked up): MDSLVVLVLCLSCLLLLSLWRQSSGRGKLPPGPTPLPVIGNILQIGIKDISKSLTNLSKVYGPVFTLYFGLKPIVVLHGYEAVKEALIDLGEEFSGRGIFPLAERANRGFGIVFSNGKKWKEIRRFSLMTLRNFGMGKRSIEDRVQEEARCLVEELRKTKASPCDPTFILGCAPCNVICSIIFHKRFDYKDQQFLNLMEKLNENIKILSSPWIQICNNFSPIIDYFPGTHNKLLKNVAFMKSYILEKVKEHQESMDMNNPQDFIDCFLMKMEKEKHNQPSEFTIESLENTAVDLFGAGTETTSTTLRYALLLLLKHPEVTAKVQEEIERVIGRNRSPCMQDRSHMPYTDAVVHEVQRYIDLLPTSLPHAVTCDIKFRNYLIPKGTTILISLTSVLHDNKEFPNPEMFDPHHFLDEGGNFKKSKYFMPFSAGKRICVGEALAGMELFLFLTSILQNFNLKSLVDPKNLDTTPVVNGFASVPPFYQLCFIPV
# CYP2C9 inh: inhibitors of human CYP2C9; 96,000 tested, 20% active; P11712; inhibition, % at 5 µM; CYP2C9 Supersomes, luciferin-H conversion, luminescence;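 active = blocking of liver enzyme CYP2C9 beyond about 50% at 5 µM, limit read from the data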
# CYP2C19 inh: blocks human cytochrome P450 2C19. 96,000 tested, 21% active. CYP2C19 Supersomes, luciferin-H EGE luminescence, 30 min. AID 778. P33261. inhibition, % at 5 µM;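 active = CYP2C19 inhibition above a set limit at 5 µM in the primary screen, cut at about 50% in these data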;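 note: plate controls were negative control wells for no effect and 2.5 mM tranylcypromine positive control for full effect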
# DAT uptake mod: human DAT dopamine uptake with cocaine, either direction; LLC-PK1 hDAT cells, [14C]-dopamine uptake with cocaine IC80; actives deviate in either direction; B-score at 10 µM; 110,000 tested, 1.3% active; AID 449768;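 active = Z score or B-score, a plate-position-corrected score, falls beyond the plate's 99.7% confidence bounds, in either direction; inactive = both scores lie inside the 99.7% bounds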;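 note: scored against the spread of the other compound wells on the same plate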
# D1 mod: allosteric modulators of human D1 dopamine receptor; P21728; HEK293 D1, CRE-luciferase, dopamine EC30 potentiation; actives deviate in either direction; B-score at 10 µM; 58,000 tested, 5.9% active;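 active = luminescence count or its row- and column-corrected plate score outside the 99.7% band of the plate's sample wells, on either side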
# Active calls of the source: *; / = no result shown. In the library only some 28% were active in any assay of this set; here they are far more common.
SMILES,CYP2C19 act,CYP2C9 activ,CYP2C9 inh,CYP2C19 inh,DAT uptake mod,D1 mod
CCOC(=O)c1cnc(-n2nc(C)cc2C)nc1NCCc1ccccc1,0.2,0.1,92*,83*,2,1
CCn1cc(SCC(N)=O)c2ccccc21,1.2,1.7,-69,-18,-1.7,/
O=C1CC(Cc2ccccc2)C(=O)N1CCCn1ccnc1 (stereo unspecified),0,0.3,69*,100*,/,0.4
COc1cccc(C(=O)N(C)c2nnc(-c3ccncc3)s2)c1,0,0.1,89*,100*,/,/
O=S(=O)(/C=C/c1ccccc1)N1CCN(c2ccccc2)CC1,0.7,1.1,-13,30,-0.42,0.016
O=C(COC(=O)c1cccnc1Nc1cccc(C(F)(F)F)c1)NCCN1C(=O)CSC1=O,0.4,0,97*,63*,3.5*,/
CC1Cc2nc(SCC(=O)NCCc3ccccc3)n(C)c(=O)c2S1 (stereo unspecified),/,/,/,/,0.52,/
Cc1nnc(SCC(=O)OC2CC(C)CCC2C(C)C)[nH]c1=O (stereo unspecified),0.7,0.1,88*,32,1,/
COC(=O)C1=C(C)Nc2c(c(=O)n(C)c(=O)n2C)C1c1cccs1 (stereo unspecified),0.2,0.3,73*,83*,-0.55,0.64
CCCn1c(CCNC(=O)c2cccs2)nc2ccccc21,/,/,/,/,-0.76,-0.23
CC1Cc2ccccc2N1C(=O)CSc1nc2c(c(=O)n(C)c(=O)n2C)n1Cc1ccccc1 (stereo unspecified),0.2,0,96*,76*,2.4,-0.028
COc1ccc(OCC(O)CN(C2CCCCC2)C2CCCCC2)cc1 (stereo unspecified),1,0.9,13,-4,-0.22,/
Cc1cc(Nc2nc3ccccc3nc2Cl)n(-c2ccccc2C)n1,0.1,0.5,49,89*,-0.021,/
COc1ccc2c(CC(=O)OCC(=O)N3CCc4ccccc43)coc2c1,1,0.9,10,3,1.3,-0.16
CN1C(C(=O)NCc2cccc(Br)c2)CC2Cn3c(nc4cc5ccccc5cc43)C21 (stereo unspecified),/,/,/,/,1.4,/
O=C(Cn1c(=O)n(-c2ccc(F)cc2)c(=O)c2sccc21)N1CCCC1,1.1,1.1,-14,-6,-0.64,-0.85
CCOC(=O)N1CCC(N2Cc3cccc(C(=O)Nc4ccc(F)cc4)c3C2=O)CC1,0.6,0.1,90*,44,0.033,/
Cc1cccc(NC(=O)COC(=O)CNC(=O)C2CCCCC2)c1,0.7,0.8,24,25,-0.69,/
CCC(C(=O)Nc1cnccn1)c1ccccc1 (stereo unspecified),0.4,0.8,18,60*,0.091,/
CC(CNC(=O)CC(C)(C)C)NC(=O)CC(C)(C)C (stereo unspecified),/,/,/,/,0.73,/
O=C1c2ccccc2C(Nc2ccc(S(=O)(=O)N3CCCCC3)cc2)N1Cc1ccco1 (stereo unspecified),0.6,0.1,90*,36,1.3,/
Cc1cc(C(=O)NCc2cccnc2)no1,1.1,1.2,-16,-12,0.0067,0.47
Clc1ccc2c(c1)C1OCCC1C(c1ccco1)N2 (stereo unspecified),0.5,0.6,36,48,1.2,1.6
c1ccc(-c2nc3nc4ccccc4nc3n2Cc2ccco2)cc1,0.9,0.5,51*,8,-1.7,-0.5
CC(=O)N1CCc2cc(C(=O)CN3CCN(c4cccc(Cl)c4)CC3)ccc21,0.7,0.2,84*,32,1.3,-3.5*
SMILES,CYP2C19 act,CYP2C9 activ,CYP2C9 inh,CYP2C19 inh,DAT uptake mod,D1 mod
CCNC(=S)NNC(=O)c1cc(-c2ccc(OCC)cc2)nc2ccccc12,0.6,0.2,79*,43,-0.00012,/
COc1cc(-c2nnc(CSc3nnc4nc(C)cc(C)n34)o2)cc(OC)c1OC,0.9,0.9,9,10,-0.6,-0.62
Cc1ccc(C(=O)Nc2nccs2)cc1S(=O)(=O)N1CCCCC1,0.3,0.3,68*,66*,0.95,-0.83
O=C(N/C(=N\O)c1ccccc1)Nc1ccc(Cl)cc1,0.4,0.4,56*,64*,0.23,-0.039
Cc1ccc(C(=O)Nc2ccc3cn[nH]c3c2)cc1S(=O)(=O)N1CCCCC1,1.1,0.1,92*,-8,0.0076,/
CC1(C)CC(=O)C2=C(C1)Nc1cc3c(cc1C2c1ccc(F)cc1)OCO3 (stereo unspecified),0.9,0.8,23,12,-0.2,/
